Source: PubChem BioAssay (Tox21)
Inconclusive results are not listed. The source made the active and inactive calls. Unless noted, the call rests on the fitted dose curve; in most records, active means well fitted curve in the direction sought with a large enough effect in the repeat runs; inconclusive means weak or mixed curves; inactive means no such curve, though single readings can be large; an effect the other way counts as inactive or inconclusive.

Columns and labels:
[1] = qHTS assay for small molecule agonists of the p53 signaling pathway (AID 651631; calls by dose curve; further: nearly all actives have a fitted effect of over 15% in size; further: potency means the concentration at half of the fitted maximal effect)
How it was run: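 HCT-116 cells carrying a beta-lactamase reporter under p53 response elements were dosed with compound for 16 h at 37 °C. LiveBLAzer B/G FRET substrate was then added for 2 h at room temperature, and fluorescence intensity was read to detect pathway agonism.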

[2] = qHTS assay for small molecules that induce genotoxicity in human embryonic kidney cells expressing luciferase-tagged ATAD5 (AID 651632); further: nearly all actives have a fitted effect of over 15% in size; further: potency means the concentration at half of the fitted maximal effect
How it was run: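 Concentration-response screen for ATAD5 upregulation in HEK293T luciferase reporter cells; 16 hr treatment at 37C, then luminescence after 30 min with Amplite at room temperature.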

[3] = qHTS assay for small molecule agonists of the p53 signaling pathway - cell viability (AID 651633; calls by dose curve;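 further: p53RE-bla HCT reporter cells with a stable beta-lactamase p53 reporter; series mostly up to about 83 µM; nearly all actives have a fitted effect of over 30% in size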)
How it was run: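 p53RE-bla cells, seeded at 4,000 per well and rested 5 h at 37 C/5% CO2, received compounds in DMSO for 16 h at 37 C. CellTiter-Glo was then added, and luminescence was read after 30 min at room temperature to gauge cytotoxicity.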

[4] = qHTS assay for small molecules that induce genotoxicity in human embryonic kidney cells expressing luciferase-tagged ATAD5 - cell viability (AID 651634; calls by dose curve; further: nearly all actives have a fitted effect of over 25% in size)
How it was run: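 15.5 hr compound or vehicle exposure of HEK293T cells expressing luciferase-tagged ATAD5 at 37C; live-cell protease activity is read by fluorescence after 30 min of CellTiter-Fluor.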

[5] = qHTS assay for small molecule disruptors of the mitochondrial membrane potential - cell viability (AID 720634; calls by dose curve;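 further: human HepG2 liver cancer cells; series mostly up to about 83 µM; nearly all actives have a fitted effect of over 20% in size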)
How it was run: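 In this qHTS format, HepG2 cells plated overnight were pinned with compound, incubated 1 hr, and assayed for ATP luminescence with CellTiter-Glo after m-MPI dye addition.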

[6] = qHTS assay to test for compound auto fluorescence at 590 nm (red) in HepG2 cells (AID 720674)
How it was run: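 Rose Bengal sodium served as the red fluorophore standard. HepG2 monolayers (overnight attachment, MEM with 10% FBS) were exposed to test compounds for 1 hr at 37 C and read at Ex 540/Em 590 nm.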

[7] = qHTS assay to test for compound auto fluorescence at 535 nm (green) in HepG2 cells (AID 720675)
[8] = qHTS assay to test for compound auto fluorescence at 460 nm (blue) in HEK293 cells (AID 720678)
How it was run: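 HEK293 cells (2,000 per well, medium with 10% dialyzed FBS) attached for 4-5 hr at 37C, then received compound and stood overnight at 37C, 5% CO2. Blue fluorescence was read at Ex/Em 405/460 nm and expressed relative to triamterene.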

[9] = qHTS assay to test for compound auto fluorescence at 590 nm (red) in HEK293 cells (AID 720679)
How it was run: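 HEK293 cells (2,000/well, medium with 10% dialyzed FBS) attached for 4-5 hr at 37C, received 23 nL compound and were incubated overnight at 37C, 5% CO2. Red fluorescence was then read at 540/590nm Ex/Em, referenced to Rose Bengal sodium.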

[10] = qHTS assay to test for compound auto fluorescence at 535 nm (green) in HEK293 cells (AID 720680)
[11] = qHTS assay to test for compound auto fluorescence at 460 nm (blue) in HEK293 cell free culture (AID 720681)
How it was run: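 Test compounds were pinned into cell-free culture medium (DMEM with 10% FBS) and fluorescence was read directly at Ex/Em 405/460 nm. Signals were expressed as fluorescence equivalents of triamterene, with DMSO vehicle as control.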

[12] = qHTS assay to test for compound auto fluorescence at 535 nm (green) in HEK293 cell free culture (AID 720682)
How it was run: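 Green-label autofluorescence (485 nm excitation, 535 nm emission) measured on compound added to cell-free culture medium (DMEM, 10% FBS). Output is expressed relative to fluorescein.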

[13] = qHTS assay to test for compound auto fluorescence at 590 nm (red) in HepG2 cell free culture (AID 720684)
How it was run: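 Readout: intrinsic compound fluorescence at 590 nm emission after 540 nm excitation, scaled to Rose Bengal sodium. Matrix was cell-free MEM with 10% FBS; DMSO vehicle wells served as control.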

[14] = qHTS assay to test for compound auto fluorescence at 460 nm (blue) in HepG2 cell free culture (AID 720685)
How it was run: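 Cell-free plates of MEM plus 10% FBS received 23 nL compound or DMSO vehicle; blue-channel (405/460 nm) intensity scored against triamterene as reference fluorophore.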

[15] = qHTS assay to test for compound auto fluorescence at 535 nm (green) in HepG2 cell free culture (AID 720686)
[16] = qHTS assay to test for compound auto fluorescence at 460 nm (blue) in HepG2 cells (AID 720687)
How it was run: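 Cells (2,000/well in MEM with 10% FBS) attached overnight at 37 C, then were exposed to compound or DMSO for 1 hr at 37 C, 5% CO2. Fluorescence read at Ex/Em 405/460 nm, expressed as triamterene-equivalent signal.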

[17] = biological target: Glucocorticoid receptor (Homo sapiens) (UniProt P04150); assay: qHTS assay to identify small molecule agonists of the glucocorticoid receptor (GR) signaling pathway (AID 720691; active means well fitted activation curve with a large enough effect in the signal ratio in the repeat runs, not every such curve was filed as active; the % refers to the signal ratio)
How it was run: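 Measures GR pathway activation through a GRE-beta-lactamase reporter stably integrated in HeLa cells, with 18 h compound treatment at 37 C and fluorescence detection using a FRET substrate.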

[18] = biological target: Glucocorticoid receptor (Homo sapiens) (UniProt P04150); assay: qHTS assay to identify small molecule antagonists of the glucocorticoid receptor (GR) signaling pathway (AID 720692; active means well fitted inhibition curve with a large enough effect in the signal ratio in the repeat runs, not every such curve was filed as active; the % refers to the signal ratio)
How it was run: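 Tox21 10K library screened in concentration-response for blockade of dexamethasone (5 nM final)-induced GRE-bla reporter activity in HeLa cells; 18 h treatment, fluorescence read.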

[19] = qHTS assay to test for compound auto fluorescence at 590 nm (red) in HEK293 cell free culture (AID 720683)
How it was run: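 Tox21 10K library compounds were pinned into cell-free DMEM with 10% FBS and fluorescence was read at excitation 540 nm. Activity is expressed as Rose Bengal sodium equivalency.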

[20] = qHTS assay for small molecule disruptors of the mitochondrial membrane potential (AID 720635); further: potency means the concentration at half of the fitted maximal effect
How it was run: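 HepG2 cells (2,000/well) attached overnight at 37C, then took compound for 1 hr at 37C, 5% CO2. Mito-MPS dye was added for 30 min; fluorescence was read at 490/535 nm (monomers) and 540/590 nm (aggregates).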
On the % scale 0 is the no-effect control and ±100 the full control effect.

Chain of Glucocorticoid receptor (Homo sapiens) (P04150 whole entry, looked up): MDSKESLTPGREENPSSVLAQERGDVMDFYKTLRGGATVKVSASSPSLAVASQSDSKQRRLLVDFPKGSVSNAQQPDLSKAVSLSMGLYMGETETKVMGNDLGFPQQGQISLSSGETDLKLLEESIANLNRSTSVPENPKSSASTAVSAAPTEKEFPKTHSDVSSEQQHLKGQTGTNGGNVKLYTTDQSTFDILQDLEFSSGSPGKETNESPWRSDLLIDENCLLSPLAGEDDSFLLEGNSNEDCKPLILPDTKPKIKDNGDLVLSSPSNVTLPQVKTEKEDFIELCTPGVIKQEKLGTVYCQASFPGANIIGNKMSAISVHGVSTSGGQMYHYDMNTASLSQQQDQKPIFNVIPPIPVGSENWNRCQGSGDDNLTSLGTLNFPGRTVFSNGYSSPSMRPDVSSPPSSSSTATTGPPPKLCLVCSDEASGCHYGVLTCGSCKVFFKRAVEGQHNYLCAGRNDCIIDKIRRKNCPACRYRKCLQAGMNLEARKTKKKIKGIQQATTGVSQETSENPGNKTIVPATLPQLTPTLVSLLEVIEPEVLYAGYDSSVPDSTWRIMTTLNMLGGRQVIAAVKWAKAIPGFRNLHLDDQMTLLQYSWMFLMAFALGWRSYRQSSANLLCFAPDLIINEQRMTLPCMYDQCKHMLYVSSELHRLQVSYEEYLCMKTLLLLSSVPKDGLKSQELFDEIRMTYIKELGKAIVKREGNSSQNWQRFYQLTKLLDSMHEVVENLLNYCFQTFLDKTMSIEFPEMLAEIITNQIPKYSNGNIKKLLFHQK

CC1=C(C)C(=O)C(C(CCCCCC(=O)O)c2ccccc2)=C(C)C1=O (stereo not given)
inactive: Potency [1] | Potency [2] | Potency [3] | Potency [4] | Potency [5] | outcome [6] | outcome [7] | Potency [8] | outcome [9] | outcome [10] | Potency [11] | outcome [12] | outcome [13] | outcome [14] | outcome [15] | outcome [16] | Potency [17] | Potency [18]

C[C@H]1C[C@H]2[C@@H]3CCC4=CC(=O)C=C[C@]4(C)[C@@]3(F)[C@@H](O)C[C@]2(C)[C@@]1(O)C(=O)COP(=O)(O)O
inactive: Potency [1] | Potency [2] | Potency [3] | Potency [4] | Potency [5] | outcome [7] | Potency [8] | outcome [9] | outcome [10] | Potency [11] | outcome [12] | outcome [19] | outcome [13] | outcome [14] | outcome [15] | outcome [16]

CC(C)(O)C(=O)O
inactive: Potency [1] | Potency [2] | Potency [3] | Potency [4] | Potency [5] | outcome [6] | outcome [7] | Potency [8] | outcome [9] | outcome [10] | Potency [11] | outcome [19] | outcome [13] | outcome [14] | outcome [15] | outcome [16] | Potency [17]

COc1ccc(C(=O)c2ccc(C)cc2)c(O)c1
inactive: Potency [1] | Potency [2] | Potency [3] | Potency [4] | outcome [7] | Potency [8] | outcome [9] | Potency [11] | outcome [12] | outcome [19] | outcome [14] | outcome [15] | outcome [16]
active: Potency [20] 61800 nM

CO[C@@H]1COCC[C@@H]1N[C@@H]1CC[C@@](C(=O)N2CCc3ncc(C(F)(F)F)cc3C2)(C(C)C)C1
inactive: Potency [1] | Potency [2] | Potency [3] | Potency [4] | Potency [5] | outcome [6] | outcome [7] | Potency [8] | outcome [9] | Potency [11] | outcome [12] | outcome [13] | outcome [14] | outcome [15] | outcome [16] | Potency [17] | Potency [18]

C/C=C1\[C@H]2C=C(C)C[C@]1(N)c1ccc(=O)[nH]c1C2
inactive: Potency [1] | Potency [2] | Potency [3] | Potency [4] | Potency [5] | outcome [7] | Potency [8] | outcome [9] | outcome [10] | Potency [11] | outcome [19] | outcome [13] | outcome [14] | outcome [15] | outcome [16] | Potency [17] | Potency [18]

O=[N+]([O-])c1ccccc1CCO
inactive: Potency [1] | Potency [2] | Potency [3] | Potency [4] | Potency [5] | outcome [6] | outcome [7] | Potency [8] | outcome [9] | outcome [10] | Potency [11] | outcome [12] | outcome [13] | outcome [14] | outcome [15] | outcome [16] | Potency [17]

O=C1c2ccccc2C(=O)C1c1ccc2ccccc2n1
inactive: Potency [1] | Potency [3] | Potency [4] | outcome [6] | outcome [7] | Potency [8] | outcome [9] | Potency [11] | outcome [12] | outcome [19] | outcome [13] | outcome [14] | outcome [15] | outcome [16] | Potency [17] | Potency [18]
active: Potency [2] 76.2 nM | Potency [20] 340 nM

O=C(OC1C[C@H]2CC[C@@H](C1)[N+]21CCCC1)C(O)(c1ccccc1)c1ccccc1 (stereo not given in full)
inactive: Potency [1] | Potency [2] | Potency [3] | Potency [4] | Potency [20] | outcome [6] | outcome [7] | Potency [8] | outcome [9] | outcome [10] | Potency [11] | outcome [12] | outcome [19] | outcome [13] | outcome [14] | outcome [15] | outcome [16]

OCC(O)c1ccccc1 (stereo not given)
inactive: Potency [1] | Potency [2] | Potency [3] | Potency [4] | Potency [5] | outcome [6] | outcome [7] | Potency [8] | outcome [9] | outcome [10] | Potency [11] | outcome [12] | outcome [13] | outcome [14] | outcome [15] | outcome [16]

CCCCCCCCCCCCCCCCCCCl
inactive: activation [1] -2.7% [at 8.3 µM] | activation [2] 2.16% [at 8.08 µM] | activity change, negative = cytotoxicity [3] -0.103% [at 8.08 µM] | activity, negative = cytotoxicity [4] -17.2% [at 8.08 µM] | activity change, negative = cytotoxicity [5] -4.97% [at 8.08 µM] | fluorescence, % of fluorescein control [7] 0.0105% [at 3.72 µM] | fluorescence, % of triamterene [8] 0.0349% [at 3.72 µM] | fluorescence, % of fluorescent control [9] -0.145% [at 3.72 µM] | fluorescence, % of fluorescein [10] -0.0209% [at 3.72 µM] | fluorescence, % of fluorescent control [11] -0.0234% [at 3.72 µM] | activity change [12] 0.0076% [at 3.72 µM] | fluorescence, % of fluorescent control [19] 0.0246% [at 3.72 µM] | fluorescence, % of fluorescent control [14] -0.0175% [at 3.72 µM] | fluorescence, % of fluorescein control [15] 0.0829% [at 3.72 µM] | fluorescence, % of fluorescent control [16] -0.0032% [at 3.72 µM]

Cc1cc(C)c(C)c(O)c1
inactive: Potency [1] | Potency [2] | Potency [3] | Potency [4] | Potency [5] | outcome [6] | outcome [7] | Potency [8] | outcome [9] | outcome [10] | Potency [11] | outcome [19] | outcome [13] | outcome [14] | outcome [15] | outcome [16]

CC(=O)Nc1ccn(C2COC(COC(=O)c3ccccc3)O2)c(=O)n1 (stereo not given)
active: Potency [1] 3760 nM
inactive: Potency [2] | Potency [3] | Potency [4] | Potency [20] | outcome [6] | outcome [7] | outcome [9] | outcome [10] | Potency [11] | outcome [12] | outcome [19] | outcome [13] | outcome [14] | outcome [15] | outcome [16]

O=C1C=CCCC1
inactive: Potency [1] | Potency [2] | Potency [3] | Potency [4] | Potency [5] | outcome [6] | outcome [7] | Potency [8] | outcome [9] | outcome [10] | Potency [11] | outcome [12] | outcome [19] | outcome [14] | outcome [15] | outcome [16]

CC(C)=CCCC(C)C=O (stereo not given)
inactive: Potency [1] | Potency [2] | Potency [3] | Potency [4] | Potency [5] | outcome [6] | outcome [7] | Potency [8] | outcome [9] | Potency [11] | outcome [12] | outcome [19] | outcome [13] | outcome [14] | outcome [15] | outcome [16]

Nc1ccc(F)cc1F
inactive: Potency [1] | Potency [2] | Potency [3] | Potency [4] | Potency [5] | outcome [6] | outcome [7] | Potency [8] | outcome [9] | outcome [10] | Potency [11] | outcome [12] | outcome [19] | outcome [13] | outcome [14] | outcome [15] | outcome [16] | Potency [17] | Potency [18]
